Drawing on PubChem BioAssay AID1259397 (Fisher Drug Discovery Resource Center, 2018), this text covers inhibition for 28 compounds.

About 230 (0.18%) of roughly 130,000 compounds were called active.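 How the source made its calls: active means inhibition of cGAS enzyme activity at or above 60%; inactive means the rest.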 Shown is part of a subset that was picked to be rich in actives.

In the test the target is Cyclic GMP-AMP synthase (Mus musculus) (UniProt Q8C6L5). In words: inhibitors of Mus musculus cyclic GMP-AMP synthase, initial high-throughput assay, cell-free, RapidFire MS (AID 1259397).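 Further: enzyme stimulated by 45 bp dsDNA with ATP and GTP substrates; cGAMP share of summed cGAMP plus half ATP and half GTP signals.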 To be noted: recombinant mouse cGAS, cGAMP by RapidFire MS; at 12.5 µM; stronger effect = higher value.
Sequence of Cyclic GMP-AMP synthase (Mus musculus) (Q8C6L5 whole entry, looked up): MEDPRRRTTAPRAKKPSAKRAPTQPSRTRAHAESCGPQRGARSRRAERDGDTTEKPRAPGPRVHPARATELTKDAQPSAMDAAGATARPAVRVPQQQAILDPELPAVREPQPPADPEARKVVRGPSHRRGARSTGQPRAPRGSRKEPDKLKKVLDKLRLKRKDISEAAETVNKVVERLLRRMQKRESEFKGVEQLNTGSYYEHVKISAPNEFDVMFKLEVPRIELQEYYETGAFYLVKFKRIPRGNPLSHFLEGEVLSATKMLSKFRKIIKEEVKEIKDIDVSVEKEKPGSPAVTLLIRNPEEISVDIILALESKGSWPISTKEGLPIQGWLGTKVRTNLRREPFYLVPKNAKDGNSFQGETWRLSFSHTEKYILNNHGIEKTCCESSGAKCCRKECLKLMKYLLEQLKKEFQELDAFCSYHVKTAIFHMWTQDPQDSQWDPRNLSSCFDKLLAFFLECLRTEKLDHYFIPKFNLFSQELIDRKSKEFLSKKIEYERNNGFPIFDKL
By inhibition is commonly meant the drop in the measured response relative to a control, in per cent. `C#CC(CC)(CC)NC(=O)c1ccc(S(C)(=O)=O)cc1`: the inhibition is 1.64% (inactive).

On to `N#CC(Cc1ccccc1)NC(=O)/C=C/c1ccccc1Br` (stereo not drawn), for which the inhibition was 8.15% (inactive). With `COc1ccc(-n2c(C)nc3ccc(NC(=O)Nc4ccc(C)cc4C)cc3c2=O)cc1` the figure was -11.4% (inactive). With `CC(C(=O)N1CCCC1)N1CCOC(CN(C)C)C1` (stereo not drawn) the figure was -1.48% (inactive); with `CCn1nc(C(=O)NNC(=O)c2c(C)noc2C)c2ccccc2c1=O`, -0.0832% (inactive); with `C=C(C)Cn1c(N2CCN(Cc3cccc(C)c3)CC2)nc2c1c(=O)[nH]c(=O)n2C`, -6.09% (inactive).

With `Cc1c(C)c(C)c(C(=O)C2CCN(C(=O)CC3NC(=O)NC3=O)CC2)c(C)c1C` (stereo not drawn), the inhibition was -1.46% (inactive).

With `Cc1nc2c(cnn2C(C)C)c(C)c1CCC(=O)NC1CCCC1`, the inhibition was -7.8% (inactive). The same measure for `CCc1ccc(Cl)c(CC)c1NC(=O)c1cnccn1`: -4.79% (inactive); for `O=C(Cn1ccc(=O)c2ccccc21)Nc1cc(Cl)ccc1C(=O)N1CCCC1`: -4.35% (inactive). The same measure for `CC(C)c1ccc2c(c1)CCCN2C(=O)CSC1CCS(=O)(=O)C1` (stereo not drawn): -7.34% (inactive); for `O=C1NC(=O)C(=Cc2ccc(C(=O)O)cc2)S1`: 35.6% (inactive); for `CCN(CC)C(=O)N1CCCC(C(=O)Nc2ccc(S(=O)(=O)C(F)F)cc2)C1` (stereo not drawn): 6.42% (inactive).

In the case of `Cc1nn(C)c(C)c1C(=O)N(C)Cc1ccc(Cl)cc1`, the inhibition is -0.861% (inactive).

With `CCCN(C)CC1CCN(C(C)C(=O)Nc2ccc(C(F)(F)F)cc2)C1` (stereo not drawn), the inhibition was 93.9% (active).

With `CCCn1c(=O)n(C)c(=O)c2c(SCC(=O)C(C#N)=C(C)N)nc(CC(C)C)nc21`, the inhibition was -1.38% (inactive). The same measure for `CCCN(C(=O)c1ccc(-n2ccnc2)cc1)C1CCCC1`: -16.4% (inactive). With `O=C(CCSCc1ccccn1)NCc1ccc(Br)s1` the figure was 7.74% (inactive); with `Cc1ccc(NC(=O)CN2Cc3ccccc3CC2C(N)=O)cc1` (stereo not drawn), -6.79% (inactive); with `O=C(CCOc1ccccc1)N1CC(c2ccncc2)C1`, -7.26% (inactive).

`CCOc1cn2c(cc1=O)C(=O)N(CCNC(=O)c1ccc(C)cc1)CC2`: the inhibition is -4.57% (inactive). With `CC(=O)Nc1ccc(Cl)c(C(=O)N(C)CCc2nc3ccccc3[nH]2)c1`, the inhibition was -12.1% (inactive). With `CCc1ccc2oc3c(c(=O)c2c1)C(c1cccc([N+](=O)[O-])c1)N(c1cc(C)on1)C3=O` (stereo not drawn) the figure was -10.5% (inactive); with `Cc1sc2ncn(CC(=O)c3ccc[nH]3)c(=O)c2c1C`, 14.3% (inactive).

As for `COC(=O)CCC(=O)N1CCCC(C(=O)c2ccc(-c3ccccc3)cc2)C1` (stereo not drawn), the inhibition is -2.49% (inactive). `CCO[C@H]1COC[C@@H]1NCC(=O)Nc1ccc(Cl)c(OC)c1`: the inhibition is -5.39% (inactive).

Consider `CN(C)c1ccc(N2CC(=O)C(c3nc(-c4cccc(Cl)c4)cs3)C2=N)cc1` (stereo not drawn), for which the inhibition was -4.69% (inactive). For `CN(Cc1cn[nH]c1-c1ccc(F)cc1)C(=O)Cc1c[nH]c2ccccc12`, the inhibition is -11.3% (inactive).
